Source: PubChem BioAssay (Tox21)
A number with no mark means an inactive call. The source made the active and inactive calls. The call rests on the fitted dose curve.

What follows are compounds tested against Estrogen receptor (Homo sapiens) (UniProt P03372) (assay: qHTS assay to identify small molecule agonists of the estrogen receptor alpha (ER-alpha) signaling pathway in the presence of an antagonist (AID 1259383; further: nearly all actives have a fitted effect of over 15% in size; on activation: top concentration of the series differs between compounds)). Details: VM7Luc4E2 cells, ERE-luciferase, +ICI-182,780, 22 h; series mostly up to 92.4 µM; activation: at the top concentration.
Source text: National Center for Advancing Translational Sciences [NCATS] NIH Chemical Genomics Center [NCGC] U.S. Environmental Protection Agency [EPA] National Institutes of Environmental Health Sciences [NIEHS] National Toxicology Program [NTP] Assay overview: Estrogen receptor (ER), a member of nuclear hormone receptor plays an important role in development, metabolic homeostasis and reproduction. Two subtypes of ER, ER-alpha and ER-beta, have similar expression patterns with some uniqueness in both types. Endocrine disrupting chemicals (EDCs) and their interactions with steroid hormone receptors like ER causes disruption of normal endocrine function. Therefore, it is important to understand the effect of environmental chemicals in ER signaling pathway. For identifying ER agonists, VM7Luc4E2 cell line has been used in the current assay. VM7Luc4E2 cell line (provided by Denison MS, University of California) endogenously expresses full-length ER-alpha and is stably transfected with a plasmid containing four estrogen responsive elements (ERE) upstream of a luciferase reporter gene. This current screening for measuring luciferase reporter gene activity using VM7Luc4E2 cells against Tox21 10K library collection is a confirmation study on agonist mode screening in presence of ER-antagonist (ICI-182,780) at 10.0nM final concentration.
Assay Protocol Summary: VM7Luc4E2 cells were cultured in phenol red free assay medium containing 10% charcoal stripped FBS for 5 days prior to the assay. The cells were dispensed at 4,000 cells in 4uL of assay medium per well into white wall/solid-bottom 1536-well plates (Corning Life Sciences, Corning, NY) using a Multidrop Combi (Thermo Fisher Scientific Inc., Waltham, MA) dispenser. After the assay plates were incubated at 37C and 5% CO2 for 24hr, 1uL of 10.0nM (final concentration) ICI-182,780 or assay buffer was added using two separate tips of Flying Reagent Dispenser (FRD, Aurora Discovery, San Diego, CA). Then 23nL of compounds dissolved in DMSO at 15 concentrations and positive controls or DMSO only was transferred to the assay plates by a Pintool station (Wako, San Diego, CA). The assay plates were incubated at 37C and 5% CO2 for 22hr. For luciferase read, 4uL/well ONE-Glo reagent (Promega Corporation, Madison, WI) was added to each well using FRD and after 30min incubation at room temperature, luminescence signal was measured on ViewLux plate reader (PerkinElmer, Shelton, CT).
On the % scale 0 is the no-effect control and ±100 the full control effect; potency means the concentration at half of the fitted maximal effect.

Chain of Estrogen receptor (Homo sapiens) (P03372 whole entry, looked up): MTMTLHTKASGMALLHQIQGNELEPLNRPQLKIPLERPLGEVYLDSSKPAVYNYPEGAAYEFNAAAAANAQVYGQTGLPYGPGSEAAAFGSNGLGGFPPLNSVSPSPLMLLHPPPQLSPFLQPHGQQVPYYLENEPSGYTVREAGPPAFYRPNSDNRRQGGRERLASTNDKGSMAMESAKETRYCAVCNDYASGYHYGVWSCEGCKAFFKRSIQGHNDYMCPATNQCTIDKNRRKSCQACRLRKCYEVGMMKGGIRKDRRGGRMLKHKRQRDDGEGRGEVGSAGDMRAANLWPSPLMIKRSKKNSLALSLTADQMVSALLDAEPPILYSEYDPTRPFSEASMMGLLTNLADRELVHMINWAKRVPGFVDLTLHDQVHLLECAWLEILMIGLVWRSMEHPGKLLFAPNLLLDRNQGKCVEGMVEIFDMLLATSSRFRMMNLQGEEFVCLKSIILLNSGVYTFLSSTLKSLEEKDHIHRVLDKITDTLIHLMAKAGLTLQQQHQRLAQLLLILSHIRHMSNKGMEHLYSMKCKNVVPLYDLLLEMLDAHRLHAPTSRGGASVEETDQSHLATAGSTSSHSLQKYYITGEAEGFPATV

In order of rising “activation” value:
1. Cc1ccc2c(C)cccc2c1  -1.85%
2. CN(C)C(=O)Nc1cccc(OC(=O)NC(C)(C)C)c1  -1.39%
3. C=CCOCC1CO1 (stereo not given)  -1.35%
4. NNCCO  -1.31%
5. COC(=O)Cc1ccccc1  -1.22%
6. FC(Cl)(Cl)C(F)(Cl)Cl  -1.21%
7. C=CC(=O)OCC  -1.2%
8. CCC[N+](CCC)(CCC)CCC  -1.04%
9. O=[N+]([O-])c1cc(Cl)c(Cl)cc1Cl  -0.637%
10. C[N+](C)(C)CC1CO1 (stereo not given)  -0.194%
11. C1CCNCC1  -0.188%
12. COc1cc(CC(C)N)c(OC)cc1Br (stereo not given)  -0.0597%
13. CCCSP(=S)(OCC)Oc1ccc(SC)cc1 (stereo not given)  0.418%
14. N#CC(C#N)=C(C#N)C#N  0.484%
15. Clc1ccc2ccccc2c1  0.54%
16. CCSCc1ccccc1OC(=O)NC  2.18%
17. CC(C)C1(C)N=C(c2ncccc2C(=O)O)NC1=O (stereo not given)  2.6%
18. CCOC(=O)c1cn2nc(OP(=S)(OCC)OCC)cc2nc1C  4.24%
19. CC(=O)OC(c1ccccc1)C(Cl)(Cl)Cl (stereo not given)  5.35%
20. O=C(Cc1ccccc1)c1ccccc1  6.82%
21. CC(C)c1ccc(NC(=O)N(C)C)cc1  10.8%

With `O=C1c2ccccc2C(=O)N1SC(Cl)(Cl)Cl` the Potency was “inactive”.
`CCC1(C2=NCCN2)Cc2ccccc2O1` (stereo not given) was tested, and the Potency was 3.35 µM (active).
With `CCCCCCCCCCCC[N+](C)(C)CCOc1ccccc1` the Potency was “inactive”.
In the case of `COP(=O)(OC)OC(Br)C(Cl)(Cl)Br` (stereo not given), the Potency is reported as “inactive”.
In the case of `CN(C)c1ccc(N=O)cc1`, the Potency is reported as “inactive”.
In the case of `CCC(C)(C)c1ccc(O)c(C(C)(C)CC)c1`, the Potency is reported as “inactive”.
For `CCCC(C)(COC(N)=O)COC(=O)NC(C)C` (stereo not given), the Potency was “inactive”.
With `CN1C[C@H](C(=O)N[C@]2(C)O[C@@]3(O)[C@@H]4CCCN4C(=O)[C@H](Cc4ccccc4)N3C2=O)C=C2c3cccc4[nH]cc(c34)C[C@H]21` the Potency was “inactive”.

In order of rising “activation” value:
1. CCC1(CC)C(=O)NC(=O)NC1=O  -0.718% [at 42.5 µM]
2. C#CC(O)(C=CCl)CC (stereo not given)  -0.558% [at 42.5 µM]
3. CN1C(=O)CN=C(c2ccccc2)c2cc([N+](=O)[O-])ccc21  -0.302% [at 42.5 µM]
4. NP(N)(=O)NC(=O)c1ccc(F)cc1  -0.214% [at 42.5 µM]
5. C[N+]1(CCF)[C@@H]2CC[C@H]1CC(OC(=O)C(O)(c1ccccc1)c1ccccc1)C2 (stereo not given in full)  -0.0537% [at 42.5 µM]
6. COC1CC(=C(c2cccs2)c2cccs2)C[N+](C)(C)C1 (stereo not given)  0.0644% [at 42.5 µM]
7. O=C(O)c1ccc(=O)[nH]c1  0.173% [at 42.5 µM]
8. CCN(C(C)=O)c1cccc(-c2ccnc3c(C#N)cnn23)c1  0.206% [at 42.5 µM]
9. COc1cc(CC#N)cc(OC)c1OC  0.781% [at 42.5 µM]
10. CC(Cc1ccccc1)NCc1ccccc1Cl (stereo not given)  5.24% [at 42.5 µM]

Compound `Nc1c(Br)cc(Br)c2c1C(=O)c1ccccc1C2=O` has an activation of 1.8% [at 19 µM].
